This passage reports AC50 and outcome results from PubChem BioAssay (EPA / NIEHS).

Structures are written as SMILES. Active and inactive are the calls of the source. How the source made its calls: active means hit-call score of the fitted dose curve at least 0.9, where 1 is the maximum; inactive means score below 0.9.

This assay in a line: ATG_CMV_CIS: Attagene CIS-FACTORIAL HepG2 Assay for human CMV (Internal Marker) (AID 2282928).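 Further: endpoint acts as a background internal control marker rather than a target.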 Conditions: HepG2 CMV promoter reporter, transcription factor profiling; actives raise or lower the signal. The method, then: ATG_CIS is a cell-based, multiplexed-readout assay that uses HepG2, a human liver cell line, with measurements taken at 24 hours after chemical dosing in a 24-well plate.ATG_CMV_CIS is one of 52 assay component(s) measured or calculated from the ATG_CIS assay. It is designed to make measurements of mRNA induction, a form of inducible reporter, as detected with fluorescence intensity signals by Reverse transcription polymerase chain reaction (RT-PCR) and Capillary electrophoresis technology.Data from the assay component ATG_CMV_CIS was analyzed into 1 assay endpoint. This assay endpoint, ATG_CMV_CIS, was analyzed with bidirectional fitting relative to DMSO as the negative control and baseline of activity. Using a type of inducible reporter, measures of mRNA for gain or loss-of-signal activity can be used to understand the background control at the transcription factor-level as they relate to the gene . Furthermore, this assay endpoint can be referred to as a secondary readout, because this assay has produced multiple assay endpoints where this one serves a background control function. To generalize the intended target to other relatable targets, this assay endpoint is annotated to the background measurement intended target family, where the subfamily is internal marker.
Human liver HepG2 cells are transiently transfected with multiple reporter transcription units (MRTUs) in 6-well plates using FuGene 6 reagent (Roche; 3 ml FuGene/1 mg DNA). The MRTU constructs are regulated by a cis-regulating element (promoter). […] A major difference between the CIS and TRANS system is that in CIS activities of endogenous TFs are measured, whereas the TRANS assay evaluates changes in activities of exogenous, chimeric NR-Gal4 proteins. […] At the end of 24 hour incubation, total RNA was isolated using TriZol reagent (Invitrogen). The isolated RNA is then reverse-transcribed using oligo(dT) primer and Mo-MLV reverse transcriptase (Invitrogen) with DNAse I (Ambion) treatment for 30 min. The one-tenth of the produced cDNA was amplified by PCR using Taq DNA polymerase (Invitrogen) and two reporter sequence-specific primers. The PCR products were fluorescently labeled by primer extension with 6-arboxyfluorescein (6-FAM) 5'-labeled reporter sequence-specific primer (2 min at 95 C, 20 s at 68 C and 10 min at 72 C) and these products were digested with 5U of HpaI (New England Biolabs) for 2h at 37 C. The fragments were purified using Qiaquick PCR columns (Qiagen), analyzed on an ABI 3130xL genetic analyzer (Applied Biosystems) with peak positions identified by using a set of X-rhodamine (ROX)-labeled MapMarker1000 molecular weight standards (BioVentures). The raw capillary electrophoresis data was processed using Attagraph software (Attagene).
What is called AC50 is the midpoint of the concentration-response curve, whichever way the signal moves. For `CN(C)c1ccc(N=O)cc1`, the AC50 is 7.81 µM (active).
In the case of `C1CCC(C2CCCCC2)CC1`, the AC50 was 86.2 µM (active).
In the case of `Cc1ccccc1OP(=O)(Oc1ccccc1C)Oc1ccccc1C`, the call was inactive.
In the case of `NC(=O)CCl`, the outcome was inactive.
As for `CCCCC(CC)COC(=O)Cl` (stereo not given), the compound was called inactive.
On to `Cc1ccc2nc3sc(=O)sc3nc2c1`, for which the compound was classed as inactive.
Same read-out and setting: the same measure for `Clc1cnc(Oc2ccc(Oc3ncc(Cl)cc3Cl)cc2)c(Cl)c1`: “inactive”; for `COC(F)(C(F)(F)C(F)(F)F)C(F)(C(F)(F)F)C(F)(F)F` (stereo not given): “inactive”.
Take `Clc1cc(C(Cl)(Cl)Cl)cnc1Cl`: the compound was called inactive.
`O=C(Nc1ccc(Br)cc1)c1cc(Br)cc(Br)c1O`: the outcome was inactive.
Take `COP(=S)(OC)Oc1cc(Cl)c(I)cc1Cl`: the AC50 is 50.2 µM (active).
For the compound `CN(CCCC(O)c1cccnc1)N=O` (stereo not given), the compound was classed as inactive.
As for `Nc1cccnc1`, the compound was classed as inactive.
On the same count and under the same terms, under `C=C(C)C(=O)OCC(CC)CCCC` (stereo not given) stands “inactive”; under `CC(C)[N+](=O)[O-]`, “inactive”.
Still for that read-out and setting: the same measure for `O=S(=O)(C(Cl)(Cl)Cl)C(Cl)(Cl)Cl`: “inactive”; for `O=C1C[C@@H]2OCC=C3CN4CC[C@]56c7ccccc7N1[C@H]5[C@H]2[C@H]3C[C@H]46`: “inactive”.
Consider `O=C(N[C@H]1CN2CCC1CC2)c1ccc2c(c1)OCCO2`, for which the call was inactive.
For the compound `CC1(C)[C@H](C(=O)O[C@H](C#N)c2cccc(Oc3ccccc3)c2)[C@@H]1/C=C(\Cl)C(F)(F)F`, the call was inactive.
On to `C#CCOC(=O)/C=C(C)/C=C/CC(C)CCCC(C)C` (stereo not given), for which the AC50 is 36.9 µM (active).
In the case of `CCOc1ccc(N)cc1`, the compound was called inactive.
Regarding `O=C(NC(=O)c1c(F)cccc1F)Nc1cc(Cl)c(Oc2ncc(C(F)(F)F)cc2Cl)c(Cl)c1`, the compound was called inactive.
As to `Cc1ccccc1OP(=O)(Oc1ccccc1)Oc1ccccc1`, the AC50 was 76.5 µM (active).
`Brc1ccc(Oc2c(Br)cc(Br)cc2Br)c(Br)c1`: the compound was called inactive.
Still for that read-out and setting: the same measure for `CCCSP(=S)(OCC)Oc1ccc(Cl)cc1Cl` (stereo not given): “inactive”; for `CCOc1cc(C=O)ccc1O`: “inactive”; for `O=S(=O)(F)C(F)(F)C(F)(F)C(F)(F)C(F)(F)F`: “inactive”.
On to `Oc1cccc(-c2ccccc2)c1`, for which the AC50 was 67.7 µM (active).
Regarding `CC(C)(C)c1ccccc1O`, the compound was called inactive.
In the case of `CC(C)[C@@H](Nc1ccc(C(F)(F)F)cc1Cl)C(=O)OC(C#N)c1cccc(Oc2ccccc2)c1` (stereo not given in full), the compound was classed as inactive.
With `ClCc1ccccc1CCl`, the AC50 was 56 µM (active).
Consider `BrCC(Br)c1ccccc1` (stereo not given), for which the call was inactive.
As for `O=C(O)CC(O)(CC(=O)O)C(=O)O`, the outcome was inactive.
Take `[F][Sn]([c]1ccccc1)([c]1ccccc1)[c]1ccccc1`: the concentration at half-maximal activity (AC50) was 0.334 µM (active).
As for `N#CCC#N`, the call was inactive.
With `O=C(Cc1ccccc1)OCCc1ccccc1`, the outcome was inactive.
The same measure, in the same setting: the same measure for `O=NN1CCOCC1`: “inactive”; for `CCCCCCCCCCCCc1cccc(S(=O)(=O)O)c1`: “inactive”; for `OC(Cc1ccccc1Cl)(Cn1[nH]cnc1=S)C1(Cl)CC1` (stereo not given): “inactive”.
Same read-out and setting: under `COCC(=O)N(c1c(C)cccc1C)[C@H](C)C(=O)OC` stands “inactive”.
